Our source for the binding signal values is PMC7862700, “An all-to-all approach to the identification of sequence-specific readers for epigenetic DNA modifications on cytosine”.

Holding throughout (assay): DAPPL (digital affinity profiling via proximity ligation, sequencing); 10 mM Tris-HCl pH 7.5, 50 mM NaCl, 1 mM DTT, 4% glycerol, room temperature, 30 min; GST-TFs on glutathione beads, 16-mer random dsDNA library, 0.1% formaldehyde crosslink after washing; high values mean tight binding
The target in test [1] is T1, FLI1 (Homo sapiens, UniProt Q01543 1-452).
T1 sequence: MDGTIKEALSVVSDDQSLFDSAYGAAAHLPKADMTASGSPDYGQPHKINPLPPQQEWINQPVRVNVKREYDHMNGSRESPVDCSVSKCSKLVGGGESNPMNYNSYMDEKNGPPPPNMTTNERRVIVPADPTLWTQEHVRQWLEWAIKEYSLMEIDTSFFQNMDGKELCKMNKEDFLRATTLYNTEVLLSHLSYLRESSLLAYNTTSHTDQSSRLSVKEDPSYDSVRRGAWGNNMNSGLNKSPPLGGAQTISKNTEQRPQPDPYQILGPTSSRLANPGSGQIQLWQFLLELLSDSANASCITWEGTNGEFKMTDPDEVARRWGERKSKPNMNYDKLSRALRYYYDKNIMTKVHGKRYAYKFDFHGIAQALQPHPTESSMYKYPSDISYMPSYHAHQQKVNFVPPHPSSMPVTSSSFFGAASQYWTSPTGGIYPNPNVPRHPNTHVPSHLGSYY
To be noted: protein: recombinant; tags: N-terminal GST; dsDNA, one strand shown. The procedure, abridged: (§1)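 In yeast, human transcription factors were expressed with a GST fusion, then pulled down on glutathione beads and given DNA barcodes. Pooled with a tag-only sample, they were exposed to 200 nmole of a 16-mer random double-stranded DNA library (Tris/NaCl/DTT/glycerol buffer, room temperature, 30 min), washed, crosslinked with 0.1% formaldehyde, proximity-ligated using BsaI/T4 ligase for 1 h at 37 °C, PCR-amplified and read on an Illumina NextSeq500. Each hexamer's frequency of reads for a factor, divided by the matching frequency for the tag-only sample, gives the binding signal.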

In test [2] the target is T2, ELK1 (Homo sapiens, UniProt P19419 1-428).
T2 sequence: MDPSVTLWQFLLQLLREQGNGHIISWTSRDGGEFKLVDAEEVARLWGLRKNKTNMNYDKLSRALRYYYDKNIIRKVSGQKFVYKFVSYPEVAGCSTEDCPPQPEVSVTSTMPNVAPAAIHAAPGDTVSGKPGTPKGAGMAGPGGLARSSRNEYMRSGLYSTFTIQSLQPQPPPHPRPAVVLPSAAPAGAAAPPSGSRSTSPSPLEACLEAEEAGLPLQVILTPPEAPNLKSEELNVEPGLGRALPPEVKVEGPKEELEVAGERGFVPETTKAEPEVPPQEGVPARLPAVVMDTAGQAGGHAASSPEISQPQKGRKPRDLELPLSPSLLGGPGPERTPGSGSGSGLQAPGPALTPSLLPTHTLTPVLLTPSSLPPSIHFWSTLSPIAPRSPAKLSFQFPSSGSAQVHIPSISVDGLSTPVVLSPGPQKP
To be noted: protein: recombinant; tags: N-terminal GST; dsDNA, one strand shown. The procedure, abridged: as §1

Test [3] concerns the target T3, GABPA (Homo sapiens, UniProt Q06546 1-454).
T3 sequence: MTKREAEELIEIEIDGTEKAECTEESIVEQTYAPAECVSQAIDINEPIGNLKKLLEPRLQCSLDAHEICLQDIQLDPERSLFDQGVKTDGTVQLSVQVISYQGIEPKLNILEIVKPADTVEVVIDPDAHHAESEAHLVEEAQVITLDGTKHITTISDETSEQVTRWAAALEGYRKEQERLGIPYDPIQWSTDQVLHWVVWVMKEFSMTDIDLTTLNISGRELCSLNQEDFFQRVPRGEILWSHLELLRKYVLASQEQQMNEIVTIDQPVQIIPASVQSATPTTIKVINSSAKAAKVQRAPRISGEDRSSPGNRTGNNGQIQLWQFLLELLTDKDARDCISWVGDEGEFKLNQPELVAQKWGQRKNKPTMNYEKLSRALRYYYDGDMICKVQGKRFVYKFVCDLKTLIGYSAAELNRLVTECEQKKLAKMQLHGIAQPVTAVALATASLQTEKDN
To be noted: protein: recombinant; tags: N-terminal GST; dsDNA, one strand shown. A digest of the protocol: as §1

Test [4] concerns the target T4, ERG (Homo sapiens, UniProt P11308 1-479).
T4 sequence: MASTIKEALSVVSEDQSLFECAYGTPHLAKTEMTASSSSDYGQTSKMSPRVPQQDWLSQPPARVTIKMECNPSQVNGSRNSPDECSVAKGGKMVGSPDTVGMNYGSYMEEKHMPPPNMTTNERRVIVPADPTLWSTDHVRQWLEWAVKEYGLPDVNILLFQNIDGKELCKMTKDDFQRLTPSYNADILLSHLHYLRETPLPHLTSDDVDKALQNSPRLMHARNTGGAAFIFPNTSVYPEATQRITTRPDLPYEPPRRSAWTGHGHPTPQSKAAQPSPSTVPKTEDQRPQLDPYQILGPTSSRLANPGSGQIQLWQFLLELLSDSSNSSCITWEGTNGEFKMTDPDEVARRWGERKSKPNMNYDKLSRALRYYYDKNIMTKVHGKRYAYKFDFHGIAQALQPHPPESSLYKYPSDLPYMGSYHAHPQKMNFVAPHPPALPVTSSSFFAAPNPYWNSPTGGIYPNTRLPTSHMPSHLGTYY
To be noted: protein: recombinant; tags: N-terminal GST; dsDNA, one strand shown. The procedure, abridged:
as §1

The target in test [5] is ELF1 (Homo sapiens, UniProt P32519 1-619). To be noted: protein: recombinant; tags: N-terminal GST; dsDNA, one strand shown. A digest of the protocol:
as §1

The target of test [6] is T5, EHF (Homo sapiens, UniProt Q9NZC4 1-300).
T5 sequence: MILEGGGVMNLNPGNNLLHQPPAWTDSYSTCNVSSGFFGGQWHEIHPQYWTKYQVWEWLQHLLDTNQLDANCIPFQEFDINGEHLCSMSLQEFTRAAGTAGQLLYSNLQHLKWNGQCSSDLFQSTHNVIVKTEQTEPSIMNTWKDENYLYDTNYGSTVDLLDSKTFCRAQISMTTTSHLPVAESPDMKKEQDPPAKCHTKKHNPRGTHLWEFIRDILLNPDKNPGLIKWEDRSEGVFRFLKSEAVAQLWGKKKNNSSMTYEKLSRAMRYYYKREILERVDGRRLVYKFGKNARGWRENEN
To be noted: protein: recombinant; tags: N-terminal GST; dsDNA, one strand shown. The procedure, abridged:
as §1

For test [7], the target named is SPI1 (Homo sapiens, UniProt P17947 1-270). To be noted: protein: recombinant; tags: N-terminal GST; dsDNA, one strand shown. A digest of the protocol:
as §1

In test [8] the target is SPIB (Homo sapiens, UniProt Q01892 1-262). The note with it: protein: recombinant; tags: N-terminal GST; dsDNA, one strand shown. The procedure, abridged: as §1
SPIB, sequence (Q01892 whole entry): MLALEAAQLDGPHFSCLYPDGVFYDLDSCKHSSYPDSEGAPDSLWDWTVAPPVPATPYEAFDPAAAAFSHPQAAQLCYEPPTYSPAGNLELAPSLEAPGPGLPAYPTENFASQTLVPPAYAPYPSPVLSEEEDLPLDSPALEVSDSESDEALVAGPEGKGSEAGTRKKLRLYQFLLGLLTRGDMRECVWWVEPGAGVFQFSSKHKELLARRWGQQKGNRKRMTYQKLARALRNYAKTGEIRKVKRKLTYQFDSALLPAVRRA
The target of test [9] is T6, ELK3 (Homo sapiens, UniProt P41970 1-407).
T6 sequence: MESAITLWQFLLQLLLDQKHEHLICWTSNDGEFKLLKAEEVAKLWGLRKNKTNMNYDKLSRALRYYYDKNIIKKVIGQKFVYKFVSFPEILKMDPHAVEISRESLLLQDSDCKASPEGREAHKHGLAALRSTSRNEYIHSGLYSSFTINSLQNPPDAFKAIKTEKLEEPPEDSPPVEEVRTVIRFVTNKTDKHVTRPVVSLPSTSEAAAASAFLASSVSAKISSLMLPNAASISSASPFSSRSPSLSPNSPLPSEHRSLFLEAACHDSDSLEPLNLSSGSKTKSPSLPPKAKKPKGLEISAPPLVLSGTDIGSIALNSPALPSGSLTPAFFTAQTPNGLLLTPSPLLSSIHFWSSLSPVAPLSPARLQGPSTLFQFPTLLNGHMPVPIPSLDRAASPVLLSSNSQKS
The note with it: protein: recombinant; tags: N-terminal GST; dsDNA, one strand shown. A digest of the protocol:
as §1

Test [10] deals with T7, FEV (Homo sapiens, UniProt Q99581 1-238).
T7 sequence: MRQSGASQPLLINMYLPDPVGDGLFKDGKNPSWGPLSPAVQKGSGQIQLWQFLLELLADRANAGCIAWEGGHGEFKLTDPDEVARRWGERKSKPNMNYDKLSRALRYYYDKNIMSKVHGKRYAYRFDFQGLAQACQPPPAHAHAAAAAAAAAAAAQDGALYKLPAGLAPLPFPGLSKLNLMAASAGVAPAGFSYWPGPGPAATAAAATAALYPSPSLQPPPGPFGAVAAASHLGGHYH
The note with it: protein: recombinant; tags: N-terminal GST; dsDNA, one strand shown. The procedure, abridged:
as §1

Test [11] addresses ETV5 (Homo sapiens, UniProt P41161 1-510). The note with it: protein: recombinant; tags: N-terminal GST; dsDNA, one strand shown. A digest of the protocol: as §1
The target in test [12] is HSF1 (Homo sapiens, UniProt Q00613 1-529). The note with it: protein: recombinant; tags: N-terminal GST; chain copies: 3; dsDNA, one strand shown. A digest of the protocol: as §1
HSF1, sequence (Q00613 whole entry): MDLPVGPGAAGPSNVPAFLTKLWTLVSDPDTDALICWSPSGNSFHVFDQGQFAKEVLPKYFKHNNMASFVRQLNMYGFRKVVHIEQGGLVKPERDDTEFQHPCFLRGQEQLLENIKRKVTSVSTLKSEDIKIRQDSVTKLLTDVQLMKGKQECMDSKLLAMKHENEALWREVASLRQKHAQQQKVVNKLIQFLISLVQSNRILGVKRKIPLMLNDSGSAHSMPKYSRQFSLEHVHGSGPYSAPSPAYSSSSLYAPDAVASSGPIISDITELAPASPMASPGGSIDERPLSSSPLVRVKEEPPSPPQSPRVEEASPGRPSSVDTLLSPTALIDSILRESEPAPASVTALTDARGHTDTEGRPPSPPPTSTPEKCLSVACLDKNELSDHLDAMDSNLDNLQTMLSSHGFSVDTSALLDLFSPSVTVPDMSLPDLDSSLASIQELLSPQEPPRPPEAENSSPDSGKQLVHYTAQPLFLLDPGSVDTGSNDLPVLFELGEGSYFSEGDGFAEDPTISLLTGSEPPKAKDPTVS
Test [13] has as its target T8, SPIC (Homo sapiens, UniProt Q8N5J4 1-248).
T8 sequence: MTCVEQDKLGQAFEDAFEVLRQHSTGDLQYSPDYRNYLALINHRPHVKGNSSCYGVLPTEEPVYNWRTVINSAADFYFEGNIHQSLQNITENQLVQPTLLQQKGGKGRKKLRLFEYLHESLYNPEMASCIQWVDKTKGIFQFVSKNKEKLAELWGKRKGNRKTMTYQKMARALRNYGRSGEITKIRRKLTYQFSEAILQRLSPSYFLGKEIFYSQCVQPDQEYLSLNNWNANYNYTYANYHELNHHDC
The note with it: protein: recombinant; tags: N-terminal GST; dsDNA, one strand shown. The procedure, abridged:
as §1

In test [14] the target is ELF4 (Homo sapiens, UniProt Q99607 1-663). The note with it: protein: recombinant; tags: N-terminal GST; dsDNA, one strand shown. A digest of the protocol: as §1
ELF4, sequence (Q99607 whole entry): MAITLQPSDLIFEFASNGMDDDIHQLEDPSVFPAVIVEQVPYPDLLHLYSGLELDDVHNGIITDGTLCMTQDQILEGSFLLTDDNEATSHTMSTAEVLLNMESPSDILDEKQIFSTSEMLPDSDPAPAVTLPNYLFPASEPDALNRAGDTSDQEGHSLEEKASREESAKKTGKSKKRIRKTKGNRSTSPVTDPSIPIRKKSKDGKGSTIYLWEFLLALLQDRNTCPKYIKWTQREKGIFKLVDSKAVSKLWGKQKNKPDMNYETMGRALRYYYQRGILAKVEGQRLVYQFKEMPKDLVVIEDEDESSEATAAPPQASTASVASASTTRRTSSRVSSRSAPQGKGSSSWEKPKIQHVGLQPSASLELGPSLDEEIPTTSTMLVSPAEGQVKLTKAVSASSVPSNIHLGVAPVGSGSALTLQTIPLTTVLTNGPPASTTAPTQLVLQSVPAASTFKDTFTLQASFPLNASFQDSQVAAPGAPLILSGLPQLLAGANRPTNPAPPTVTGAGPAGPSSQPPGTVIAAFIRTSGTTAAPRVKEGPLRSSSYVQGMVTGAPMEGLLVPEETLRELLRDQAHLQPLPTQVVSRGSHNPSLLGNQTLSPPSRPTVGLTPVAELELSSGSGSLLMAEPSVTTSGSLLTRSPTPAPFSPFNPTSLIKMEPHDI
Test [15] concerns the target T9, ELK4 (Homo sapiens, UniProt P28324-2 1-405).
T9 sequence: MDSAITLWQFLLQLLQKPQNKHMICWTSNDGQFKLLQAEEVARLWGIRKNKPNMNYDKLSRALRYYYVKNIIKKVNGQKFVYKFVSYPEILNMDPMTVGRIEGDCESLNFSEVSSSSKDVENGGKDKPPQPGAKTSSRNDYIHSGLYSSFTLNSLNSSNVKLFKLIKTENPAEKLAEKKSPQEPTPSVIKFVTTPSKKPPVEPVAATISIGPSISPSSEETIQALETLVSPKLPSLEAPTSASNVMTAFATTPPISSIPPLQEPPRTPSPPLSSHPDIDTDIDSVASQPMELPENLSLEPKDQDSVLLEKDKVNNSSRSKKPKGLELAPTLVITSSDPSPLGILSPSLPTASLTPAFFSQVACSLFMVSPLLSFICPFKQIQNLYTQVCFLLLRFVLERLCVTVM
To be noted: protein: recombinant; tags: N-terminal GST; dsDNA, one strand shown. The procedure, abridged: as §1

In test [16] the target is T10, ETV2 (Homo sapiens, UniProt O00321 1-342).
T10 sequence: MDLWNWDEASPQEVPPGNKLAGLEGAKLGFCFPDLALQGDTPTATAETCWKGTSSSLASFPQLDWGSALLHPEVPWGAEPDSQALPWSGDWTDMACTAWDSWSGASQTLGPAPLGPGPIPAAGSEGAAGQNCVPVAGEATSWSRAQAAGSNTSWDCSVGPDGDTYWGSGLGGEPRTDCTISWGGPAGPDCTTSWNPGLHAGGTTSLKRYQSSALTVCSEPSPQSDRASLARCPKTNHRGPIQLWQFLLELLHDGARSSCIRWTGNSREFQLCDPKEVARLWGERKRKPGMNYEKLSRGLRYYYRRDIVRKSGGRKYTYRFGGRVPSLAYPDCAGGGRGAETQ
To be noted: protein: recombinant; tags: N-terminal GST; dsDNA, one strand shown. The procedure, abridged:
as §1

The target of test [17] is T11, ELF3 (Homo sapiens, UniProt P78545 1-371).
T11 sequence: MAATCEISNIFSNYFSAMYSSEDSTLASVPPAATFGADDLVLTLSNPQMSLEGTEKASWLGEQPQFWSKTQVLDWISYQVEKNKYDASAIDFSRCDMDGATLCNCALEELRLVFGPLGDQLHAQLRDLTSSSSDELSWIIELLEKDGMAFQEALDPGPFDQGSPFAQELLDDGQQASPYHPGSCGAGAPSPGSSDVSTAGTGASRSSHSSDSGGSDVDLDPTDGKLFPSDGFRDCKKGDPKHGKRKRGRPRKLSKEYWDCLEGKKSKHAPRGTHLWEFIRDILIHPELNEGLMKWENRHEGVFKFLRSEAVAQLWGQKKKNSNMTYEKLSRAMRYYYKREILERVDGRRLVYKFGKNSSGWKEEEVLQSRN
The note with it: protein: recombinant; tags: N-terminal GST; dsDNA, one strand shown. A digest of the protocol: as §1

The target in test [18] is CRX (Homo sapiens, UniProt O43186 1-299). To be noted: protein: recombinant; tags: N-terminal GST; dsDNA, one strand shown. A digest of the protocol:
as §1

In test [19] the target is ETV1 (Homo sapiens, UniProt P50549 1-477). To be noted: protein: recombinant; tags: N-terminal GST; dsDNA, one strand shown. A digest of the protocol: as §1
ETV1, sequence (P50549 whole entry): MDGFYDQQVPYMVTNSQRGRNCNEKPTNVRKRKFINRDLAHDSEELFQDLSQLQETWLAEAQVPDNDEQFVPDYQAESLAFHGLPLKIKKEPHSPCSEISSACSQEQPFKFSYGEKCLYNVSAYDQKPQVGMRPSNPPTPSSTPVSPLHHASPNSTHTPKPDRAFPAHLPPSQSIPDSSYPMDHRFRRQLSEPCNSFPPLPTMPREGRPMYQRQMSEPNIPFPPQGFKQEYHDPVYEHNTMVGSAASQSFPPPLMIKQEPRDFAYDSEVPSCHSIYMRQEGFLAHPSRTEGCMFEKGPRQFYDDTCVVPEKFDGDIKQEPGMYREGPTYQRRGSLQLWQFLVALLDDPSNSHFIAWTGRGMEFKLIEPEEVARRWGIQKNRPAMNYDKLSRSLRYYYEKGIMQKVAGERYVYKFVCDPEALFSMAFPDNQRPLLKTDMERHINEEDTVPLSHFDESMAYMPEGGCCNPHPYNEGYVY

ETV5, sequence (P41161 whole entry): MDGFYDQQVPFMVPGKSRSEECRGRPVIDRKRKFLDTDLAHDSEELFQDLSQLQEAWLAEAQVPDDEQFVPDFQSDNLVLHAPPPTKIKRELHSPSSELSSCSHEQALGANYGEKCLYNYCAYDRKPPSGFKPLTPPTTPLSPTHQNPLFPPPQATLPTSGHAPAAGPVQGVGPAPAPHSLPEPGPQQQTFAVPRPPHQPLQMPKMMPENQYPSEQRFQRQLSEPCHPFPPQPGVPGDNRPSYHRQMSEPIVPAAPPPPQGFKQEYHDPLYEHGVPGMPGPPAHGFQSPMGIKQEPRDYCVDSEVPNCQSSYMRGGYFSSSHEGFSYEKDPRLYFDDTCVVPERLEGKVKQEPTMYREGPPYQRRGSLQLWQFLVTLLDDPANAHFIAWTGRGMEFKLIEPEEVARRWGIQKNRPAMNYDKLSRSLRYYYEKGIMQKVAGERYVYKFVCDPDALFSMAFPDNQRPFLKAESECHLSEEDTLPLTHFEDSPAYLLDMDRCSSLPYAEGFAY
ELF1, sequence (P32519 whole entry): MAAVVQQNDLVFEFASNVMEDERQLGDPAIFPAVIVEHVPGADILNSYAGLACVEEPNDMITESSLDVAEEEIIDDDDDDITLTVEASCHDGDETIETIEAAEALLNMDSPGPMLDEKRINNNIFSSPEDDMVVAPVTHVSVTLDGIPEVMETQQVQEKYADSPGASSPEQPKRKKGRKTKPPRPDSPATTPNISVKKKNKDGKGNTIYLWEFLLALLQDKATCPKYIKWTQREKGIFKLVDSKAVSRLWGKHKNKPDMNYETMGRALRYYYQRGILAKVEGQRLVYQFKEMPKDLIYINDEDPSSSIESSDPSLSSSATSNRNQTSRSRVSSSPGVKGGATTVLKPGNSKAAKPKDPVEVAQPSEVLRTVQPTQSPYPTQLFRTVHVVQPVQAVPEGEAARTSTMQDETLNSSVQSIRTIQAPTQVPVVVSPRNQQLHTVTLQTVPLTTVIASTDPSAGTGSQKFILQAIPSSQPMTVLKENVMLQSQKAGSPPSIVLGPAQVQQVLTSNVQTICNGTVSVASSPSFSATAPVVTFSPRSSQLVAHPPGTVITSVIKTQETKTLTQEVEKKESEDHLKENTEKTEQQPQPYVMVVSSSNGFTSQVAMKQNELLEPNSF
CRX, sequence (O43186 whole entry): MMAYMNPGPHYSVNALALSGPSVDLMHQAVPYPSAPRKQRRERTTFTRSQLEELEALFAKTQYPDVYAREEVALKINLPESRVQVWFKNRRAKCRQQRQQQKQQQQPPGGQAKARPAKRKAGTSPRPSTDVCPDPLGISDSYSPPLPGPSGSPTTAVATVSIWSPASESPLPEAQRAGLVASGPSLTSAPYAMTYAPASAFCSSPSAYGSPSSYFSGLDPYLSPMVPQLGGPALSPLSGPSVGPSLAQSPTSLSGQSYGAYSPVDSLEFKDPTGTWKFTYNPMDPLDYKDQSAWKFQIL

As for TACTAA, the binding signal is 1.2 fold enrichment (6-mer frequency, TF over GST control) in test [1]; 1.23 fold enrichment (6-mer frequency, TF over GST control) in [2]; 1.36 fold enrichment (6-mer frequency, TF over GST control) in [3]; 1.29 fold enrichment (6-mer frequency, TF over GST control) in [4]; 1.28 fold enrichment (6-mer frequency, TF over GST control) in test [5]; 1.3 fold enrichment (6-mer frequency, TF over GST control) in [6]. The binding signal in [7] was 1.25 fold enrichment (6-mer frequency, TF over GST control); in test [8], 1.23 fold enrichment (6-mer frequency, TF over GST control); in test [9] it was 1.24 fold enrichment (6-mer frequency, TF over GST control); in [10], 1.16 fold enrichment (6-mer frequency, TF over GST control); in test [11] it was 1.18 fold enrichment (6-mer frequency, TF over GST control); in test [12], 1.51 fold enrichment (6-mer frequency, TF over GST control). Also, the binding signal in [13] is 1.24 fold enrichment (6-mer frequency, TF over GST control); in test [14], 1.32 fold enrichment (6-mer frequency, TF over GST control); in test [15], 1.4 fold enrichment (6-mer frequency, TF over GST control); in test [16] it was 1.1 fold enrichment (6-mer frequency, TF over GST control); in test [17], 1.27 fold enrichment (6-mer frequency, TF over GST control); in test [18], 2.1 fold enrichment (6-mer frequency, TF over GST control). In addition, in test [19], the binding signal was 1.29 fold enrichment (6-mer frequency, TF over GST control).
